Details in all cases: read-out: apparent Kd; compound concentrations:100 nM and 1000 nM (sheet 'Lestaurtinib' of Supplementary Table 1),run:Lestaurtinib_02487_R1,Plate:MR012; n = 1
The subject of test [1] is BCR.
Test [2] relates to BUB1.
The subject of test [3] is CSK.
Test [4] deals with CSNK2A2.
In test [5] the test system is EPHA1.
Test [6] relates to EPHA2.
For test [7], the system named is EPHA4.
For test [8], the system named is EPHB1.
For test [9], the system named is EPHB3.
For test [10], the system named is EPHB4.
Test [11] relates to FGFR1.
Test [12] deals with GSK3A.
Test [13] deals with GSK3B.
Test [14] deals with LCK.
Test [15] concerns LYN.
The subject of test [16] is RPS6KA1.
Test [17] concerns SRC.
The subject of test [18] is TAOK1.
Test [19] deals with TEC.
Test [20] deals with ULK1.

Take Lestaurtinib: the potency estimated from few doses in [1] is 314 nM; in test [2], 854 nM; in test [3] it was 526 nM; in test [4] it was 415 nM; in test [5] it was 297 nM; in test [6] it was 428 nM. In addition, the potency estimated from few doses in test [7] was 268 nM; in [8] it was 403 nM; in [9] it was 780 nM; in test [10] it was 207 nM; in [11] it was 1150 nM; in test [12], 175 nM. Moreover, the potency estimated from few doses was 295 nM in [13]; 550 nM in [14]; 808 nM in test [15]; 1820 nM in test [16]; 618 nM in [17]; 1530 nM in [18]. Also, the values for the potency estimated from few doses in [19] and in test [20] were 895 nM and 549 nM, respectively.

(Values after PMC11062922 (Nature Chemical Biology, 2023).)
